Results on 21 compounds are retold here after ChEMBL document CHEMBL1156829.

The full ranking holds about 5,400 compounds; the median of “IFI” is about 2, and the highest 2% start at about 22. Many of the other results were omitted from the sample, so the highest values are more common in it than they were.

The nature of the assay: NOVARTIS: Inhibition Frequency Index (IFI) - the number of HTS assays where a compound showed > 50% inhibition/induction, expressed as a percentage of the number of assays in which the compound was tested. The assay is classed as functional.
In the case of `O=C(N/C(=C/C=C/c1ccccc1)C(=O)N1CCCCC1)c1ccc([N+](=O)[O-])cc1`, the IFI turned out to be 0.685%.
In turn, `COc1ccc2c(c1)[nH]c1c(N3CCN(C(c4ccccc4)c4ccccc4)CC3)ncnc12` showed an IFI of 8.77%.
For the compound `Cc1ccc(CSCc2ccc(C(=O)NC3CC3)o2)cc1`, the IFI is 0%.
Take `CC[n+]1c(/C=C/C=C2\N(C)c3ccccc3C2(C)C)n(-c2ccccc2)c2cc(Cl)ccc21`: the IFI is 33.3%.
The compound `CN1/C(=C\C=C\C2=[N+](C)c3ccc4ccccc4c3C2(C)C)C(C)(C)c2ccccc21` came in with an IFI of 23.1%.
As for `CCOC(=O)c1cc(S(=O)(=O)NCc2ccc(F)cc2)n[nH]1`, the IFI worked out at 0%.
For `CN1CCc2c(sc3nc(SCc4ccc(F)cc4)n(-c4ccccc4)c(=O)c23)C1`, the IFI is 2.5%.
Compound `N#C/C(=C\C=C\c1ccc([N+](=O)[O-])o1)c1nc2ccccc2[nH]1` yielded an IFI of 28.6%.
`C[n+]1c(C=CNc2ccccc2)n(-c2ccccc2)c2ccc(Cl)cc21` came in with an IFI of 12.5%.
In turn, `CCSCCOC(=O)C1=C(C)NC2=C(C(=O)CCC2)C1c1ccc(OC)c(Br)c1` (stereo unspecified) returned an IFI of 2.33%.
As for `COc1nc(C)nc(NC(=O)NC(=O)c2c(OC)ccc([N+](=O)[O-])c2OC)n1`, the IFI is 2.61%.
`Cc1ccn2c(NC(C)(C)CC(C)(C)C)c(-c3ccccc3OC(=O)CCc3ccccc3)nc2c1` came in with an IFI of 3.74%.
As to `CCCCCC[n+]1ccccc1C=Cc1ccc(N(C)C)cc1`, the IFI stood at 27.6%.
Regarding `COc1ccc2nc3cc(Cl)ccc3c(NCCN(CCN)CCN)c2c1`, the IFI was 14.5%.
Then `CCCC(=O)N1CCN(c2nc(Cc3ccccc3)c3c(c2C#N)CC(C)(C)OC3)CC1`, with 4.54%; and `Clc1ccccc1Nc1nc2nonc2nc1Nc1cccc(Br)c1`, with 15.4%.
`CCN1/C(=C/c2cccc[n+]2C)C=Cc2ccc(C)cc21` gave an IFI of 7.79%.
The compound `O=C1C(Sc2nnc[nH]2)=CC(=NS(=O)(=O)c2cccs2)c2ccccc21` showed an IFI of 25%.
As for `O=C(CCl)Nc1ccc(OC(F)F)cc1`, the IFI worked out at 0%.
`CC(C)C[C@@H](NC(=O)[C@H](C)NC(=O)CNC(=O)[C@@H](NC=O)C(C)C)C(=O)N[C@@H](C)C(=O)N[C@@H](C(=O)N[C@H](C(=O)N[C@@H](C(=O)N[C@@H](Cc1c[nH]c2ccccc12)C(=O)N[C@H](CC(C)C)C(=O)N[C@@H](Cc1c[nH]c2ccccc12)C(=O)N[C@H](CC(C)C)C(=O)N[C@@H](Cc1c[nH]c2ccccc12)C(=O)N[C@H](CC(C)C)C(=O)N[C@@H](Cc1c[nH]c2ccccc12)C(=O)NCCO)C(C)C)C(C)C)C(C)C`: the IFI stood at 27.6%.
On to `CC(C)CN(C(C(=O)NC(CN1CCCC1)c1ccccc1)c1ccccc1)S(=O)(=O)c1ccccn1` (stereo unspecified), for which the IFI amounted to 1.96%.
